Reference: PubChem BioAssay (Tox21)
Several values for one entry are separate records, joined by “and”; a condition that tells them apart may be missing. Identical values can stand only once. Inconclusive results are not listed. Where a call stands in place of a potency, no number is given. Activity calls are given as the source filed them. Calls come from the whole dose curve; as a rule, active = well fitted cell-killing curve with a large enough effect in the repeat runs; inconclusive = weak or mixed curves, or effect the other way; inactive = flat fitted curve, though single readings scatter.

What was measured:
[1] = cAMP Responsive Elements (CRE) small molecule antagonists, cell-based qHTS assay: qHTS cell viability counter screen (AID 2060913); note: nearly all actives have a fitted effect of over 40% in size
How it was run: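 Cytotoxicity read in the same wells as the CRE-bla HEK293T antagonist assay: after 3 h compound with 0.25 uM NKH477 final and 2 h beta-lactamase substrate, CellTiter-Glo luminescence measured.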

[2] = cAMP Responsive Elements (CRE) small molecule agonists, cell-based qHTS assay: qHTS cell viability counter screen (AID 2060914);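 note: viability read after 3 h of compound exposure; nearly all actives have a fitted effect of over 50% in size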
How it was run: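 CRE-bla HEK293T cells in 10% dialyzed FBS medium were exposed to compounds for 3 h at 37C after 18 h plating. CellTiter-Glo was then added in the same wells, and luminescence was read after 30 min at room temperature.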
Potency is the fitted concentration of half-maximal effect.

Row | SMILES | Potency [1] | Potency [2] | viability change, negative = cytotoxic [1] | activity change, negative = cytotoxicity [2]
1 | O=C1CCCc2ccccc21 | inactive | inactive |  | 
2 | CCCCOC(=O)c1ccc(N)cc1 | inactive | inactive |  | 
3 | Cc1cccc2ccccc12 | inactive | inactive |  | 
4 | Cc1ccc(-n2[nH]c(C)c(N=Nc3cccc(-c4cccc(C(=O)O)c4)c3O)c2=O)cc1C | inactive | inactive |  | 
5 | CC1CCC(C(C)CS)CC1S (configuration not stated) | inactive | inactive |  | 
6 | Cc1ccc(S(=O)(=O)NCl)cc1 | inactive | inactive |  | 
7 | CCN(C=O)CC | inactive | inactive |  | 
8 | CCOC(=O)c1ccccc1C(=C1C=C(Br)C(=O)C(Br)=C1)c1cc(Br)c(O)c(Br)c1 | inactive | inactive |  | 
9 | Cc1cc(C)nc(NS(=O)(=O)c2ccc(N)cc2)n1 | inactive | inactive |  | 
10 | CN[C@@H]1[C@@H](O)[C@@H](O[C@@H]2[C@H](O)[C@H](O[C@H]3OC(CN)=CC[C@H]3N)[C@@H](N)C[C@H]2N)OCC1(C)O (some centres not stated) | inactive | inactive |  | 
11 | CCCOCC(C)OCC(C)O (configuration not stated) | inactive | inactive |  | 
12 | Cc1ccc2c(c1[N+](=O)[O-])C(=O)c1ccccc1C2=O | inactive | inactive |  | 
13 | COc1ccc(NC(C)=O)cc1 | inactive | inactive |  | 
14 | CC(=O)c1ccccc1N | inactive | inactive |  | 
15 | O=C1OC(=O)C2C3C=CC(C3)C12 (configuration not stated) | inactive | inactive |  | 
16 | O=Cc1ccc(C(=O)O)cc1 | inactive | inactive |  | 
17 | C/C=C/C(=O)CCCC | inactive | inactive |  | 
18 | N[C@@H](Cc1cc(I)c(Oc2cc(I)c(O)c(I)c2)c(I)c1)C(=O)O | inactive | inactive |  | 
19 | C[N+](C)(C)CCO | inactive | inactive |  | 
20 | OC1OC[C@@H](O)[C@H](O)[C@H]1O (some centres not stated) | inactive | inactive |  | 
21 | COc1ccc(C(=O)c2ccc(C)cc2)c(O)c1 | inactive | inactive |  | 
22 | O=C1CC2CC1C1CCCC21 (configuration not stated) | inactive | inactive |  | 
23 | C/C=C/c1ccc(O)c(OC)c1 | inactive | inactive |  | 

Row | SMILES | Potency [1] | Potency [2] | viability change, negative = cytotoxic [1] | activity change, negative = cytotoxicity [2]
24 | O=C1c2c(O)ccc(Nc3ccc(CCO)cc3)c2C(=O)c2c([N+](=O)[O-])ccc(O)c21 | inactive | inactive |  | 
25 | Nc1ccc(N=Nc2ccc(N)cc2)cc1 | inactive | inactive |  | 
26 | CN(C)C(=O)Nc1ccc(Cl)c(Cl)c1 | inactive | inactive |  | 
27 | O=P(O)(O)C(O)(Cc1cccnc1)P(=O)(O)O | inactive | inactive |  | 
28 | CC(C)(O)c1ccc(C(C)(C)O)cc1 | inactive | inactive |  | 
29 | CCN(CC)c1ccc(C(=O)c2ccccc2C(=O)O)c(O)c1 | inactive | inactive |  | 
30 | COc1ccc(N)c(C)c1 | inactive | inactive |  | 
31 | O=P(O)(OCc1ccccc1)OCc1ccccc1 | inactive | inactive |  | 
32 | Cc1c(O)cccc1O | inactive | inactive |  | 
33 | COc1cc(C(=O)NS(=O)(=O)c2ccccc2C)ccc1Cc1cn(C)c2ccc(NC(=O)OC3CCCC3)cc12 | inactive | inactive |  | 
34 | CCOC(=O)C(O)c1ccccc1 (configuration not stated) | inactive | inactive |  | 
35 | O=C1CCCC(=O)C1 | inactive | inactive |  | 
36 | CN1CCN(Cc2cc(-c3ccc4[nH]c(=O)oc4c3)co2)[C@@H](c2ccc(F)cc2)C1 | inactive | inactive |  | 
37 | CCOC(=O)C1OC1c1ccccc1 (configuration not stated) | inactive | inactive |  | 
38 | CC(=O)OCCOC(C)=O | inactive | inactive |  | 
39 | BrC(Br)C(Br)Br | inactive | inactive |  | 
40 | COc1ccc(NS(=O)(=O)c2ccc(N)cc2)nn1 | inactive | inactive |  | 
41 | C=CC1CO1 (configuration not stated) | inactive | inactive |  | 
42 | COc1cc([C@@H]2c3cc4c(cc3[C@H](O)[C@H]3COC(=O)[C@H]23)OCO4)cc(OC)c1OC | inactive | inactive |  | 
43 | CC(=O)c1c(C)c([N+](=O)[O-])c(C(C)(C)C)c([N+](=O)[O-])c1C | inactive | inactive |  | 
44 | COC(=O)c1cc(Cl)ccc1NS(=O)(=O)C(F)(F)F | inactive | inactive |  | 
45 | CNCCCN1c2ccccc2CCc2ccccc21 | inactive | inactive |  | 
46 | CCCCCCCCCCCCC | inactive | inactive |  | 

Row | SMILES | Potency [1] | Potency [2] | viability change, negative = cytotoxic [1] | activity change, negative = cytotoxicity [2]
47 | CCCCN(CCCC)C(C(N)=O)c1ccc(OC)cc1 (configuration not stated) | inactive | inactive |  | 
48 | CCCCCCOC(=O)c1ccc(O)cc1 | inactive | inactive |  | 
49 | O=c1[nH]cnc2nc[nH]c12 | inactive | inactive |  | 
50 | CN1CCc2cccc3c2[C@H]1Cc1ccc(O)c(O)c1-3 | inactive | inactive |  | 
51 | CCOC(=O)N1CCC(=C2c3ccc(Cl)cc3CCc3cccnc32)CC1 | inactive | inactive |  | 
52 | C[C@@H]1CC[C@H]2C(C)(C)[C@H]3C[C@@]12CC[C@@]3(C)O | inactive | inactive |  | 
53 | CC(C)(C)C(=O)NCCCC(=O)O | inactive | inactive |  | 
54 | CC(=O)c1ccc(C)cc1 | inactive | inactive |  | 
55 | C=CC(C)(O)CCC=C(C)C (configuration not stated) | inactive | inactive |  | 
56 | C[C@H]1NCc2cc(-c3ccc4c(=O)c(C(=O)O)cn(C5CC5)c4c3OC(F)F)ccc21 |  |  | 4.45% [at 18.9 µM] (inactive) | -2.79% [at 18.9 µM] (inactive)
57 | CC(=O)N(CC(O)CN(C(C)=O)c1c(I)c(C(=O)NCC(O)CO)c(I)c(C(=O)NCC(O)CO)c1I)c1c(I)c(C(=O)NCC(O)CO)c(I)c(C(=O)NCC(O)CO)c1I (configuration not stated) | inactive | inactive |  | 
58 | O=C(OCCN1CCOCC1)c1cccnc1Nc1cccc(C(F)(F)F)c1 | inactive | inactive |  | 
59 | O=C(Cl)c1cc(Cl)cc(Cl)c1 | inactive | inactive |  | 
60 | CC1=CC(=O)CC(C)(C)C1=O | inactive | inactive |  | 
61 | CC(=O)OCC(COC(C)=O)OC(C)=O | inactive | inactive |  | 
62 | CC(CCC(=O)O)C(=O)O (configuration not stated) | inactive | inactive |  | 
63 | COc1cc2c(cc1OC)-c1cc(=Nc3c(C)cc(C)cc3C)n(C)c(=O)n1CC2 | inactive | inactive |  | 
64 | CN(C)CC[C@@H](c1ccc(Br)cc1)c1ccccn1 | inactive | inactive |  | 
65 | [Cl][Bi]([Cl])([c]1ccccc1)([c]1ccccc1)[c]1ccccc1 | 30.5 µM (active) | 43 µM (active) |  | 
66 | C=Cc1c(C)c2cc3[nH]c(cc4nc(cc5nc(cc1[nH]2)C(C)=C5CCC(=O)O)C(CCC(=O)O)=C4C)c(C)c3C=C | inactive | inactive |  | 
67 | COC(=O)c1cc(C(=O)OC)cc(S(=O)(=O)O)c1 | inactive | inactive |  | 
68 | CCCC(C)c1ccccc1O (configuration not stated) | inactive | inactive |  | 
69 | CCCCCCC1CCCC(=O)O1 (configuration not stated) | inactive | inactive |  | 

Row | SMILES | Potency [1] | Potency [2] | viability change, negative = cytotoxic [1] | activity change, negative = cytotoxicity [2]
70 | c1ccc(-c2ccc(C(c3ccccc3)n3ccnc3)cc2)cc1 (configuration not stated) | inactive | inactive |  | 
71 | CNC[C@H](O)c1ccc(O)c(O)c1 | inactive | inactive |  | 
72 | Oc1ccccc1C=NCc1ccccc1 | inactive | inactive |  | 
73 | CCNC(=O)NCc1cccc(Cl)c1 | inactive | inactive |  | 
74 | COC1=C(OC)C(=O)C(CCCCCCCCCCO)=C(C)C1=O | inactive | inactive |  | 
75 | Nc1ccccn1 | inactive | inactive |  | 
76 | O=S(=O)(O)SSS(=O)(=O)O | inactive | inactive |  | 
77 | CC1=CC[C@@H](C(C)(C)O)CC1 | inactive | inactive |  | 
78 | CC(N)C12CC3CC(CC(C3)C1)C2 (configuration not stated) | inactive | inactive |  | 
79 | CCN1CCC[C@H]1CNC(=O)c1c(OC)ccc(Br)c1OC | inactive | inactive |  | 
80 | CCOC(=O)[C@H](CCc1ccccc1)N[C@@H](C)C(=O)N1C(=O)N(C)C[C@H]1C(=O)O | inactive | inactive |  | 
81 | OC1(c2ccccc2)CCNCC1 | inactive | inactive |  | 
82 | Cn1c(=O)c2c(ncn2CC2OCCO2)n(C)c1=O | inactive | inactive |  | 
83 | O=C(NO)C1(NS(=O)(=O)c2ccc(Oc3ccc(F)cc3)cc2)CCOCC1 | inactive | inactive |  | 
84 | O=C(OCc1ccccc1)C(=O)OCc1ccccc1 | inactive | inactive |  | 
85 | Cc1[nH]c(C)c(Cl)c(=O)c1Cl |  |  | 2.74% [at 18.9 µM] (inactive) | 4.19% [at 18.9 µM] (inactive)
86 | CC1(C)CCC(C)(C)c2cc(NC(=O)c3ccc(C(=O)O)cc3)ccc21 | inactive | inactive |  | 
87 | CC(C)(CO)C(O)C(=O)NCCCO (configuration not stated) | inactive | inactive |  | 
88 | CCc1oc2ccccc2c1C(=O)c1cc(I)c(O)c(I)c1 | inactive | inactive |  | 
89 | O=C1OCCN1/N=C/c1ccc([N+](=O)[O-])o1 | inactive | inactive |  | 
90 | COc1ccccc1NC(=O)CC(C)=O | inactive | inactive |  | 
91 | CC(C)O.CC(C)O.CCOC(=O)/C=C(\C)O.CCOC(=O)/C=C(\C)O.[Ti] | inactive | inactive |  | 
92 | OC[C@H]1O[C@@H](Oc2ccc(O)cc2)[C@H](O)[C@@H](O)[C@@H]1O | inactive | inactive |  | 

Row | SMILES | Potency [1] | Potency [2] | viability change, negative = cytotoxic [1] | activity change, negative = cytotoxicity [2]
93 | O=C(c1ccccc1O)c1ccccc1O | inactive | inactive |  | 
94 | C=CCCC | inactive | inactive |  | 
95 | C[C@H](CS)C(=O)N1CCC[C@H]1C(=O)O | inactive | inactive |  | 
96 | CCCCCCCCCCCCCCCBr | inactive | inactive |  | 
97 | C=CC[N+]1([C@H]2C[C@H]3[C@@H]4CC[C@H]5C[C@H](OC(C)=O)[C@@H](N6CCCCC6)C[C@]5(C)[C@H]4CC[C@]3(C)[C@H]2OC(=O)CC)CCCCC1 | inactive | inactive |  | 
98 | OCCN1CCN(CCO)CC1 | inactive | inactive |  | 
99 | CN(C)c1ccc(C(=C2C=CC(=[N+](C)C)C=C2)c2ccc(N(C)C)cc2)cc1 | 30.5 µM (active) and 61.1 µM (active) and 29.8 µM (active) | 48.3 µM (active) and 61.1 µM (active) and 29.8 µM (active) |  | 
100 | O=C(O)c1cn(-c2ccc(F)cc2)c2cc(N3CCNCC3)c(F)cc2c1=O | inactive | inactive |  | 
101 | Cc1cc(C)c(N)cc1C | inactive | inactive |  | 
102 | O=Cc1cccc([N+](=O)[O-])c1 | inactive | inactive |  | 
103 | C=Cc1ccccc1C=C | inactive | inactive |  | 
104 | CCOC(=O)c1cccnc1 | inactive | inactive |  | 
105 | CC(C)CCCCCCCCCCCCCCC(=O)O | inactive | inactive |  | 
106 | Clc1cccc(Cl)n1 | inactive | inactive |  | 
107 | Brc1ccccc1-c1ccccc1 | inactive | inactive |  | 
108 | CC1=CC(C)C(C=O)CC1 (configuration not stated) | inactive | inactive |  | 
109 | Clc1cccc(Cl)c1NC1=NCCN1 | inactive | inactive |  | 
110 | O=P(c1ccccc1)(c1ccccc1)c1ccccc1 | inactive | inactive |  | 
111 | CCOB(OCC)OCC | inactive | inactive |  | 
